High-throughput results (PubChem)
Compounds with a hit are over-represented: about 21% of the library has one in this group of screens.
Pf growth 96h: P. falciparum growth inhibition at 96 hours. P. falciparum luciferase reporter growth, 96 h. Potency, µM (top dose mostly 28.7 µM), hits mostly inhibitors. actives 6.9% (n = 320,000). AID 504834
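Compounds incubated with erythrocytes infected by luciferase-expressing P. falciparum (2% hematocrit, 0.05% parasitemia final) for 96 hours, 37 C in 5% CO2. Growth inhibition scored as decreased luciferase luminescence.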
Cycloheximide cs: counter-screen for Shiga toxin inhibitors: cycloheximide protein synthesis inhibition. max response, %. AID 2314. cell reporter, cycloheximide protein synthesis inhibition counterscreen. actives 12% (n = 300,000); in the data active = max response mostly above about 13%, no sharp cut-off; inactive = mostly below about 14%; note: read at 38.3 µM for the half of the compounds with a filed dose
Pf growth 48h: inhibits P. falciparum growth in the first generation, 48 h. Potency, µM (titrated, usually from 28.7 µM), usual class: inhibitors. P. falciparum luciferase growth in erythrocytes, 48 h. actives 5.9% (n = 310,000)
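Luminescence readout; reporter = integrated firefly luciferase in P. falciparum. RBC culture at 2% hematocrit, 0.1% parasitemia final, 37 C/5% CO2; decreased signal taken as growth inhibition.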
NS1 inh: influenza NS1 inhibition. Potency, µM (series often up to 46.1 µM). actives 0.4% (n = 270,000); calls by dose curve; note: actives are rising curves; nearly all actives have a fitted effect of over 50% in size
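S. cerevisiae expressing influenza A NS1, grown in glucose, washed, then diluted 1:100 into pH 6.0 -URA galactose medium with 23 nl compound. Growth recovery read as OD600; NS1-free strain serves as control.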
SARS PLpro yeast: inhibitors of SARS-CoV papain-like protease in yeast | Potency, µM (top dose mostly 32.9 µM), most hits filed as activators | S. cerevisiae expressing SARS-CoV PLpro, growth rescue | actives 0.19% (n = 330,000) | AID 485353; calls by dose curve; note: nearly all actives have a fitted effect of over 55% in size
Shiga toxin inh: inhibitors of Shiga toxin in Vero cells; actives 9.2% (n = 290,000); inhibition, % at 38.7 µM; Vero cells, Shiga toxin protein synthesis inhibition reporter; in the data active = inhibition mostly above about 28%, no sharp cut-off; inactive = mostly below about 43%
Large screens that a line does not name were inactive. Unless noted, calls come from the whole dose curve; as a rule, active = well fitted inhibition curve with a large enough effect; inconclusive = small, poorly fitted or top-dose-only effect, or another doubt; inactive = no such curve, though single readings can be large or run the other way.

COc1ccccc1CNC(=O)CCCNC(=O)Cn1cnc2sc(C)c(C)c2c1=O	Pf growth 96h inconclusive
Cc1ccccc1-n1nnnc1Sc1nnnn1-c1ccccc1	Pf growth 48h 8.3µM (no result: Pf growth 96h)
Fc1ccc(-c2noc(C3CCN(Cc4cccnc4)CC3)n2)cc1	Cycloheximide cs 19, Pf growth 48h inconclusive, Shiga toxin inh 28
COc1ccc(CN(C)S(=O)(=O)c2ccc3c(c2)OCCO3)cc1	none
COCCCNC(=O)/C(C#N)=C/c1c(N2CCN(c3cccc(Cl)c3)CC2)nc2c(C)cccn2c1=O	Pf growth 96h inconclusive, Pf growth 48h inconclusive
CC1(C)CC(=O)C2=C(C1)N(c1ccc(F)cc1)C(=O)C2(NC(=O)c1ccccc1)C(F)(F)F (centres undefined)	none
Cc1ccc(C(=O)Nc2cccc(-c3ccc(N4CCOCC4)nn3)c2)cc1C	Pf growth 96h inconclusive, Pf growth 48h inconclusive (no result: Cycloheximide cs, NS1 inh, Shiga toxin inh)
Cc1ccc2nc(-c3ccc(N4C(=O)CC(N5CCCC(C)C5)C4=O)cc3)sc2c1 (centres undefined)	Cycloheximide cs 70, Shiga toxin inh 143 (no result: SARS PLpro yeast)
CCNC(=O)NC(=O)COC(=O)CCCSc1nc2ccccc2s1	none
CC(Sc1nnc(-c2cccs2)n1-c1ccccc1)C(=O)NCc1ccc2c(c1)OCO2 (centres undefined)	Pf growth 96h 10.4µM (no result: Pf growth 48h)
Cc1csc(NC(=O)CSc2nnc(-c3ccccc3)o2)n1	Cycloheximide cs 28, Shiga toxin inh 52 (no result: Pf growth 48h)
Cc1cc(C(=O)N/N=C/c2cccn2C)n[nH]1	Cycloheximide cs 33, Shiga toxin inh active
CC(=O)N1C(=O)CC(C)N(C(C)=O)c2ccc([N+](=O)[O-])cc21 (centres undefined)	none
CCOc1ccc2oc(C(=O)Nc3ccc4c(c3)OCO4)c(C)c2c1	Cycloheximide cs 25.0, Shiga toxin inh 105.9
COc1cccc2nc3cc(C)c(C)cc3nc12	Cycloheximide cs 59, Shiga toxin inh 59
Cc1noc(C)c1CSc1nc2ccccc2n1CCc1ccccc1	Pf growth 48h inconclusive (no result: Pf growth 96h)
Cc1ccc(-c2nc3ccccc3s2)cc1NC(=S)NC(=O)c1ccccc1	Cycloheximide cs 34.1, Shiga toxin inh 186.8
CC(=O)Nc1ccc(C(=O)OCc2ccccc2Br)cc1	Cycloheximide cs 27, Shiga toxin inh 58 (no result: NS1 inh)
c1ccc(COc2ccc(Nc3ncnc4nc[nH]c34)cc2)cc1	Pf growth 96h inconclusive (no result: Pf growth 48h)
Cc1ccc(C2C3=C(CC(C)(C)CC3=O)N(CCN3CCOCC3)C3=C2C(=O)CC(C)(C)C3)cc1	Pf growth 96h inconclusive, Pf growth 48h 11.7µM
COc1ccc(CNc2ncnc3c2[nH]c2cc(OC)c(OC)cc23)cc1	Pf growth 96h 1.7µM, Pf growth 48h 2.1µM
CCOC(=O)N1CCN(C(=O)c2ccc(NC(=O)c3ccc(C)cc3)cc2)CC1	Cycloheximide cs 31.4, Pf growth 48h inconclusive (no result: Pf growth 96h)
COCCn1c(SC(C)C(=O)NCC2CCCO2)nc2scc(-c3ccc(F)cc3)c2c1=O (centres undefined)	Pf growth 96h inconclusive, Pf growth 48h 13.1µM (no result: Cycloheximide cs, NS1 inh, Shiga toxin inh)
Cc1ccc(-n2nnc3c(=O)n(CC(=O)N4CCC(C)CC4)cnc32)cc1	Pf growth 96h 4.1µM
Cc1csc(NC(=O)C2CCCC2)n1	Cycloheximide cs 27.8 (no result: Pf growth 48h)
N/C(=N\OC(=O)CCC1CCCCC1)c1cccnc1	Cycloheximide cs 16.8, Shiga toxin inh 35.4
CCCCN(C(=O)COC(=O)CSc1cc(C)c2ccccc2n1)c1c(N)n(CCC)c(=O)[nH]c1=O	none
CCOc1ccc(NC(=O)Cn2cncc2-c2ccc([N+](=O)[O-])cc2)cc1	Pf growth 96h inconclusive
C[C@H]1CN=C2N(CCNC(=O)CCC3CCCCC3)[C@H](Cc3ccc(O)cc3)CN21	Pf growth 96h 11.7µM
CCc1nc2oc3ccc(C)cc3c(=O)c2cc1C(=O)OC	Cycloheximide cs 24, Shiga toxin inh 30
OCCC1CN(Cc2cccc3nonc23)CCN1C1CCCCC1 (centres undefined)	Pf growth 96h 14.7µM
CCOC(=O)c1cnc(SCC(=O)c2ccc3c(c2)OCCO3)nc1N	Cycloheximide cs 28, Shiga toxin inh 104
CN(C)c1ccc(C(c2nnnn2CCOC(=O)Nc2ccc(Cl)cc2)N2CCOCC2)cc1 (centres undefined)	NS1 inh inconclusive
COc1ccccc1/C=C/c1nc(S(=O)(=O)c2ccccc2)c(NCCN(C)C)o1	Pf growth 48h inconclusive
CC(C)NC(=O)c1ccc2c3n(nc2c1)-c1ccccc1CO3	Cycloheximide cs 22
Cc1ccc(CN2CCN(Cc3nc4ccccc4nc3C)CC2CCO)cc1 (centres undefined)	Pf growth 96h inconclusive, Pf growth 48h inconclusive
CN(C)C(CNC(=O)CCc1c[nH]c2ccccc12)c1ccccc1 (centres undefined)	none
CCSc1nc2nc(C)cc(C)n2n1	Pf growth 96h 11.7µM
O=C(Nc1nc(-c2ccccn2)cs1)c1ccc(F)c(S(=O)(=O)N2CCOCC2)c1	Pf growth 96h 0.828µM, Pf growth 48h 1.47µM (no result: Cycloheximide cs, NS1 inh, Shiga toxin inh)
COc1ccc(Br)c(C(=O)Nc2nc3ccccc3[nH]2)c1	Cycloheximide cs 54, NS1 inh inconclusive, Shiga toxin inh 69
CC(CN(C)C)CN1c2ccccc2Sc2ccccc21 (centres undefined)	Pf growth 96h inconclusive, Pf growth 48h 13µM (no result: Cycloheximide cs, NS1 inh, SARS PLpro yeast, Shiga toxin inh)
CCCN1CCC(NC(=O)CC2C(=O)NCCN2Cc2cccc(OC)c2)CC1 (centres undefined)	Pf growth 96h inconclusive
Cn1nnc(-c2ccc(OCc3ccccc3F)cc2)n1	Cycloheximide cs 44, Shiga toxin inh 94
COc1ccc(C(=O)/C=C/c2ccccc2C(F)(F)F)cc1	Pf growth 96h inconclusive, Cycloheximide cs 26, Pf growth 48h inconclusive
Cc1ccc(C)c(OCC(=O)NC2CCCCCC2)c1	Cycloheximide cs 27
Cn1cc(CCNC(=O)c2ccc3nc(Cc4ccccc4F)oc3c2)cn1	Pf growth 96h 1.9µM, Cycloheximide cs 30, Shiga toxin inh 92
CC(=O)N1CCC(N(CCN2CCOCC2)C(=S)Nc2c(C)cccc2C)CC1	none
COc1cc2cc(C(=O)N3CCN(Cc4ccc5c(c4)OCO5)CC3)c(=O)oc2cc1OC	none
CCOC(=O)C1(CCOc2ccccc2)CCN(Cc2cc(OC)c3c(c2)OCO3)CC1	Pf growth 96h inconclusive, Pf growth 48h inconclusive
CCc1ccc2[nH]c3nc(SCc4nnc(-c5ccc(C)cc5)o4)nnc3c2c1	Pf growth 96h inconclusive
O=C1CC(c2ccc(F)cc2)Sc2nc(-c3ccccc3)c(-c3ccccc3)n21 (centres undefined)	none
COc1ccc(C(=O)Nc2ccccc2[N+](=O)[O-])cc1S(=O)(=O)N1CCOCC1	Pf growth 96h inconclusive
C=CCN(c1ccccc1C(=O)NCC(=O)O)S(=O)(=O)c1ccc(C)cc1	none
Cc1cc(OCC(F)(F)C(F)(F)C(F)(F)C(F)F)nc(N)n1	Cycloheximide cs 46, Pf growth 48h inconclusive, Shiga toxin inh 78
CN(C)c1ccc(/C=N/NC(=O)c2ccn(C)n2)cc1	Cycloheximide cs 33, Shiga toxin inh 34
CC(=O)NCCc1nc2cc(NS(=O)(=O)c3ccccc3)ccc2n1C	none
CCOC(=O)C1=NNC(C(=O)c2ccccc2)C1c1ccc(C)cc1 (centres undefined)	Pf growth 96h 2.1µM, Pf growth 48h 1.7µM
CCNS(=O)(=O)c1ccc(CCC(=O)N2CCN(c3ccccc3)CC2)cc1	none
CCN(CC(=O)Nc1ccccc1C(F)(F)F)C(=O)CCSc1ccc(F)cc1	none (no result: Cycloheximide cs, NS1 inh, Shiga toxin inh)
O=C1NC(=O)c2cc(Nc3ccccc3)c(Nc3ccccc3)cc21	NS1 inh inconclusive (no result: Pf growth 96h, Pf growth 48h, SARS PLpro yeast)
